# “And” between values parts separate entries of the source, which are not always exact repeats. Equal values may be shown once. The source made the active and inactive calls.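 Rule for the calls, unless noted: active = compounds whose cell count with miR-34 switched on is under 0.7 times the count with it off; inactive = the rest.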
# Tests used:
# [1] = viability loss with induced miR-34 in A549 – imaging, A549 dox-inducible miR-34, nuclei and caspase counts, primary screen (AID 1347080); conditions: A549 miR-34 inducible, Hoechst nuclei count, 48 h
# [2] = blockers of cellular phospholipid synthesis – cell-based, LOPAC library, screen 4, primary screen (AID 1347384; call rule not given here); conditions: animal cells, phospholipid biosynthesis inhibition screen; at 10 µM
# [3] = galactose survival enhancers in mitochondrial complex I cybrids – cell-based, galactose medium, ATP luminescence, primary screen (AID 1645843;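 active = z-score of at least 1.8 in each of two replicates, scored against plate mean and spread of sample wells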;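 note: positive z means more ATP and so rescue of galactose-driven cybrid death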); conditions: complex I mutant cybrid cells, 72 h, stronger effect = higher value
# [4] = MELAS cybrid and Rieske KO viability enhancers – cell-based, MELAS cybrids, Rieske KO mouse fibroblasts, CellTiter-Glo, primary screen (AID 1508586;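 active = mean z-score across replicates of 1.96 or higher in either the MELAS or the Rieske mutant cell line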;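 note: z relative to plate mean and SD of compound and empty wells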); conditions: low glucose
# [5] = biological target: NAD(+) hydrolase SARM1 (Homo sapiens) (UniProt Q6SZW1); assay: blocking NAD cleavage by SARM1 SAM-TIR – cell lysate, NAD-Glo luminescence (AID 1508614;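 active = compound whose remaining NAD level is above about 45 nM, limit read from the data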;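 note: higher remaining NAD means stronger inhibition of SARM1 NADase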); conditions: SAM-TIR HEK293T lysate NADase, at 1 µM, stronger effect = higher value
# [6] = biological target: Mitogen-activated protein kinase 7 (Homo sapiens) (UniProt Q13164); assay: Gal4-ERK5 driven luciferase induction – cell-based, HTS, primary screen (AID 1508626;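 active = luciferase signal above three times the same-plate solvent-only control wells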;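 note: luciferase driven by Gal4-ERK5 fusion binding five Gal4 sites before minimal TATA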); conditions: HeLa Gal4-ERK5 transactivation, 18 h, at 5 µM, stronger effect = higher value
# [7] = stronger effect = lower value, cell number ratio, induced over uninduced
# [8] = measured here: relative caspase fold change +Dox/-Dox
# [9] = measured here: total cells with miR-34 induction, stronger effect = lower value
# [10] = measured here: total cells without miR-34 induction
# [11] = MELAS cybrid survival, CellTiter-Glo 48 h, stronger effect = higher value
# [12] = Rieske KO mouse fibroblast survival, CellTiter-Glo 72 h
# Chain of Mitogen-activated protein kinase 7 (Homo sapiens) (Q13164 whole entry, looked up, the tested form may be a part): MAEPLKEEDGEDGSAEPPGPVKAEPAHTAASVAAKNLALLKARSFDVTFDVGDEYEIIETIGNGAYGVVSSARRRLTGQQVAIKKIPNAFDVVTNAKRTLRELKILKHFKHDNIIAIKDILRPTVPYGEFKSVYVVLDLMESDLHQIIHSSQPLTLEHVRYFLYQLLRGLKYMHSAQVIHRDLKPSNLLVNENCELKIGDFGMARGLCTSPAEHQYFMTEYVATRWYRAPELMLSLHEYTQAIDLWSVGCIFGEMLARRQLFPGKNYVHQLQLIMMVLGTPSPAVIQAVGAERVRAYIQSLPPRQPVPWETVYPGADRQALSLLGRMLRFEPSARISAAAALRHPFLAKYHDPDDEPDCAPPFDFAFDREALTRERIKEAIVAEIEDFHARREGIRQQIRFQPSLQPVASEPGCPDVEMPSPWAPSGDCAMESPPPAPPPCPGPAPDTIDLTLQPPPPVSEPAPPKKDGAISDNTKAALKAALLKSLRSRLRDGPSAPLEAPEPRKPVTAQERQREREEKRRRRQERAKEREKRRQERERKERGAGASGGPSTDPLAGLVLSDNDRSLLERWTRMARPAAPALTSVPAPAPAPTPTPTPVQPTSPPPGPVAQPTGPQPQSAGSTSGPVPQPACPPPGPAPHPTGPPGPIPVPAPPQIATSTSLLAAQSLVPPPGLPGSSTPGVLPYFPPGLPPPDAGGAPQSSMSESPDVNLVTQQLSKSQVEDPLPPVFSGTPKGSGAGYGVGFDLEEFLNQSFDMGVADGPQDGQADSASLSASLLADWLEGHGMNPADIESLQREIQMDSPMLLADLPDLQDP
# Chain of NAD(+) hydrolase SARM1 (Homo sapiens) (Q6SZW1 whole entry, looked up, the tested form may be a part): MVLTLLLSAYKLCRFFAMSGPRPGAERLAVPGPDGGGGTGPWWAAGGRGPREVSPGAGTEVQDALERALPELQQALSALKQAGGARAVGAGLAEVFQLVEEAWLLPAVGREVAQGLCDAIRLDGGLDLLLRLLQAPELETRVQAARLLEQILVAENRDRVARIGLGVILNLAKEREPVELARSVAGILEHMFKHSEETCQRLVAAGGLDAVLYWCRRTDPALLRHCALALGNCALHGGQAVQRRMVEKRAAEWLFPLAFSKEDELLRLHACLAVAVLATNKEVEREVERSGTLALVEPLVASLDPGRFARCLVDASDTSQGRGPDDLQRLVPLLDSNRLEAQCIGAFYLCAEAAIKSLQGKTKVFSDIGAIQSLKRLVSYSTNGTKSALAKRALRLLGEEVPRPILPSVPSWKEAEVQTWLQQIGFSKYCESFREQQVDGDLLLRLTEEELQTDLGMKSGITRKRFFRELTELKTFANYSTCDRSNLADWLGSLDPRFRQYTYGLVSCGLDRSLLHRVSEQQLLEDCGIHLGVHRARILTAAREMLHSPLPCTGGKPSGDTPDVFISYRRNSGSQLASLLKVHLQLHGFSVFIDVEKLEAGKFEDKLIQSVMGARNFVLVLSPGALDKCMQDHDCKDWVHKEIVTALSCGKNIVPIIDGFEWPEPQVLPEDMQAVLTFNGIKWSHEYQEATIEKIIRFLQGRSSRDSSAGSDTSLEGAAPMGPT
Compound,"fold change [1, 7]","fold change [1, 8]","cell count [1, 9]","cell count [1, 10]",outcome [2],z-score [3],"z-score [4, 11]","z-score [4, 12]",remaining NAD [5],luciferase signal [6]
CN(C)CC[C@@H](c1ccc(Br)cc1)c1ccccn1,0.946 (inactive),1.72,9070,9580,inactive,-0.265 (inactive),,,,
CC(=O)OCC(=O)[C@@]1(O)[C@H](C)C[C@H]2[C@@H]3CCC4=CC(=O)C=C[C@]4(C)[C@@]3(F)[C@@H](O)C[C@@]21C,0.93 (inactive),1.03,6000,6450,,,-0.294 (inactive),0.00126,10 nM (inactive),120 AU (inactive)
CCOC(=O)n1ccn(C)c1=S,0.866 (inactive) and 0.865 (inactive),1.28 and 0.473,8700 and 8400,10100 and 9710,,,-0.0629 (inactive) and 0.57 (inactive),-0.122 and 0.0161,10 nM (inactive),
COc1c2occc2c(OC)c2c(=O)cc(C)oc12,0.924 (inactive),1.18,8440,9130,,,-0.15 (inactive),-0.129,10 nM (inactive),80 AU (inactive)
Nc1c2c(nc3ccccc13)CCCC2O (stereo not drawn),0.95 (inactive) and 0.845 (inactive) and 0.969 (inactive),0.943 and 1.26 and 0.952,9940 and 8540 and 10300,10500 and 10100 and 10600,inactive,0.445 (inactive) and 0.48 (inactive),1.73 (inactive) and -0.394 (inactive),0.362 and -0.175,,36 AU (inactive)
NC(Cc1ccc(Cl)cc1)C(=O)O (stereo not drawn),0.993 (inactive),1.95,10900,10900,inactive,0.25 (inactive),,,10 nM (inactive),
Cc1cccc(C)c1NC(=O)C(C)N (stereo not drawn),0.975 (inactive) and 0.939 (inactive) and 0.865 (inactive),0.988 and 0.663 and 1.75,10300 and 9450 and 9090,10600 and 10100 and 10500,inactive,0.04 (inactive) and 0.79 (inactive),0.748 (inactive),0.421,,
Cc1nc2sccn2c(=O)c1CCN1CCC(=C(c2ccc(F)cc2)c2ccc(F)cc2)CC1,1.04 (inactive) and 0.919 (inactive) and 0.754 (inactive),0.73 and 0.904 and 7.37,8680 and 6720 and 10000,8330 and 7320 and 13300,inactive,-1.37 (inactive) and -0.82 (inactive),,,10 nM (inactive),152 AU (active)
Cc1c(O)cccc1C(=O)N[C@@H](CSc1ccccc1)[C@H](O)CN1C[C@H]2CCCC[C@H]2C[C@H]1C(=O)NC(C)(C)C,0.973 (inactive) and 1.07 (inactive),1.56 and 1.1,1740 and 4590,1780 and 4280,inactive,-1.03 (inactive) and -1.48 (inactive),-0.847 (inactive) and 0.17,0.453 and 2.01,,
C[C@H](NC(CCc1ccccc1)C(=O)O)C(=O)N1CCC[C@H]1C(=O)O (stereo partly drawn),0.987 (inactive) and 0.909 (inactive),0.994 and 1.8,9660 and 10200,9790 and 11200,inactive,0.7 (inactive) and 0.605 (inactive),-0.542 (inactive),-1.35,10 nM (inactive),
CC(=O)Oc1cccc2c1C(=O)c1c(OC(C)=O)cc(C(=O)O)cc1C2=O,0.904 (inactive),2.1,8090,8950,,,-0.263 (inactive) and -0.828 (inactive),-0.165 and -1.06,10 nM (inactive),44 AU (inactive)
CCCCC1(COC(=O)CCC(=O)O)C(=O)N(c2ccccc2)N(c2ccccc2)C1=O,0.884 (inactive),1.12,8700,9850,,,0.542 (inactive),0.234,10 nM (inactive),
CCc1c(C)[nH]c2c1C(=O)C(CN1CCOCC1)CC2 (stereo not drawn),1.14 (inactive) and 0.913 (inactive) and 0.969 (inactive),1.35 and 0.853 and 0.538,11100 and 9250 and 9310,9700 and 10100 and 9610,inactive,0.39 (inactive) and -0.105 (inactive),0.0774 (inactive),-0.448,,
C[C@]12C[C@H](O)[C@H]3[C@@H](CCC4=CC(=O)CC[C@@]43C)[C@@H]1CC[C@@H]2C(=O)CO,0.955 (inactive) and 0.755 (inactive) and 0.815 (inactive),2.18 and 1.95 and 1.31,7560 and 6880 and 7400,7920 and 9120 and 9080,inactive,-0.085 (inactive) and -0.065 (inactive),0.478 (inactive) and -0.124 (inactive),-0.146 and 0.938,,
CCn1cc(C(=O)O)c(=O)c2cnc(N3CCCC3)nc21,0.925 (inactive),1.02,8260,8920,,,-0.0207 (inactive),-0.983,10 nM (inactive),80 AU (inactive)
CCN1CCC[C@H]1CNC(=O)c1cc(S(N)(=O)=O)ccc1OC,1.01 (inactive) and 0.997 (inactive) and 0.936 (inactive),1.51 and 0.827 and 1.56,10700 and 9240 and 9830,10600 and 9270 and 10500,inactive,0.65 (inactive) and 0.075 (inactive) and 0.505 (inactive),0.469 (inactive),0.62,,
CN(C)CC[C@@H](c1ccc(Cl)cc1)c1ccccn1,1.01 (inactive),1.39,9880,9740,inactive,-0.155 (inactive),,,10 nM (inactive),40 AU (inactive)

# Source: PubChem BioAssay
